According to the antibiotic and cytotoxicity screens of Wong et al. (2023):
In all, about 39,000 compounds went through this assay and about 3,300 (8.5%) were called active. The full list was thinned out, with actives kept by preference.

What follows are compounds tested on HepG2 (assay: cytotoxicity call (relative viability < 0.9)). Conditions: 10 µM.

SMILES	cytotoxicity call
C[C@@H]1CCCCO[C@H](CN(C)C(=O)Nc2ccc(C(F)(F)F)cc2)[C@@H](C)CN([C@H](C)CO)C(=O)c2cc(NS(=O)(=O)c3cccs3)ccc2O1	inactive
C[C@H](CO)N1C[C@H](C)[C@@H](CN(C)Cc2ccc(Oc3ccccc3)cc2)Oc2c(NC(=O)c3nc4ccccc4s3)cccc2C1=O	active
C[C@@H]1CN([C@@H](C)CO)C(=O)Cc2cc(NC(=O)Nc3ccc(C(F)(F)F)cc3)ccc2O[C@H]1CN(C)S(=O)(=O)c1ccc(Cl)cc1	inactive
C[C@H](CO)N1C[C@H](C)[C@H](CN(C)C(=O)Nc2ccc(F)cc2)Oc2ncc(-c3cccc(C(F)(F)F)c3)cc2C1=O	inactive
COC(=O)C[C@@H]1CC[C@H]2[C@H](COc3ccc(NS(=O)(=O)c4ccccc4Cl)cc3C(=O)N2C)O1	inactive
COc1ccc(S(=O)(=O)N(C)C[C@H]2OCCCC[C@H](C)Oc3ccc(NC(=O)Nc4ccc5c(c4)OCO5)cc3C(=O)N([C@H](C)CO)C[C@H]2C)cc1	inactive
COc1ccc(NC(=O)N(C)C[C@H]2Oc3ccc(NC(=O)Cn4cnnn4)cc3CC(=O)N([C@@H](C)CO)C[C@@H]2C)cc1	inactive
CCC[C@@]1(CCc2ccccc2)CC(=O)[C@@H]([C@H](CC)c2cccc(NS(=O)(=O)c3ccc(C(F)(F)F)cn3)c2)C(=O)O1	inactive
CO[C@H]1CN(C)C(=O)c2cc(NS(=O)(=O)CC(F)(F)F)ccc2OC[C@@H](C)N(C(=O)c2ccc3c(c2)OCO3)C[C@H]1C	inactive
CN1C(=O)c2cc(NC(=O)c3ccc(F)c(F)c3)ccc2OC[C@H]2O[C@@H](CC(=O)N3CCOCC3)CC[C@@H]21	inactive
C[C@H](O)C#Cc1ccc2c(c1)O[C@@H](CN(C)C(=O)c1ccncc1)[C@@H](C)CN([C@H](C)CO)S2(=O)=O	inactive
CC1=NCCN1	inactive
CN(C)CCN1C(=O)CO[C@H]2CN(C(=O)NCc3cccnc3)C[C@@H]21	inactive
C[C@@H]1CCCCO[C@@H](CN(C)C(=O)c2ccccc2)[C@H](C)CN([C@H](C)CO)C(=O)c2cc(NS(=O)(=O)c3ccc(Cl)cc3)ccc2O1	inactive
C[C@@H]1CCCCO[C@H](CN(C)C(=O)Nc2ccc(C(F)(F)F)cc2)[C@@H](C)CN([C@@H](C)CO)C(=O)c2cc(NS(=O)(=O)c3cccs3)ccc2O1	active
C[C@H](CO)N1C[C@H](C)[C@H](CN(C)Cc2ccc(C(F)(F)F)cc2)Oc2c(NC(=O)CCCCCC(=O)Nc3ccccc3N)cccc2C1=O	inactive
Cc1cccc(Nc2ccccc2C(=O)O)c1C	inactive
CCc1nc(C(N)=O)c(Nc2ccc(N3CCC(N4CCN(C)CC4)CC3)c(OC)c2)nc1NC1CCOCC1	active

SMILES	cytotoxicity call
Cc1noc(C)c1NC(=O)N(C)C[C@@H]1OCCCC[C@H](C)Oc2ccc(NS(=O)(=O)c3ccc(F)cc3)cc2C(=O)N([C@@H](C)CO)C[C@@H]1C	inactive
C[C@@H]1CN([C@@H](C)CO)C(=O)c2cccc(NC(=O)C3CCCCC3)c2O[C@H]1CN(C)Cc1ccc(Oc2ccccc2)cc1	inactive
C=CC(C1=CC(=O)C(OC)=CC1=O)c1ccc(O)cc1 (stereo unspecified)	active
CC1(C)SC2C(NC(=O)C(N)c3ccccc3)C(=O)N2C1C(=O)[O-].[Na+] (stereo unspecified)	inactive
COC(=O)[C@@H]1[C@@H](c2ccc(OC)cc2)[C@H](C(=O)OC)S(=O)(=O)CS1(=O)=O	active
Cc1noc(C)c1NC(=O)Nc1ccc2c(c1)CC(=O)N([C@H](C)CO)C[C@H](C)[C@@H](CN(C)C(=O)NC(C)C)O2	inactive
C[C@H](CO)N1C[C@H](C)[C@H](CN(C)Cc2ccc(-c3ccccc3)cc2)Oc2c(NC(=O)Nc3ccc4c(c3)OCO4)cccc2C1=O	inactive
C[C@@H]1CCCCO[C@@H](CN(C)Cc2ccc(C(F)(F)F)cc2)[C@H](C)CN([C@H](C)CO)C(=O)c2cc(NS(=O)(=O)c3ccc(F)cc3)ccc2O1	inactive
C[C@H]1CN([C@@H](C)CO)C(=O)Cc2cc(NC(=O)CCCN(C)C)ccc2O[C@@H]1CN(C)C(=O)NC1CCCCC1	inactive
NC(=O)CCC(N)C(=O)O (stereo unspecified)	active
C[C@H]1CN([C@@H](C)CO)C(=O)CCCn2cc(nn2)CO[C@@H]1CN(C)C(=O)Nc1ccc(C(F)(F)F)cc1	inactive
COc1ccc(S(=O)(=O)Nc2ccc3c(c2)C(=O)N([C@H](C)CO)C[C@@H](C)[C@H](CN(C)C(=O)C2CCCCC2)OCCCC[C@@H](C)O3)cc1	inactive
C[C@H]1CN([C@@H](C)CO)C(=O)c2cccc(NC(=O)c3nc4ccccc4s3)c2O[C@H]1CN(C)Cc1ccc(C(F)(F)F)cc1	inactive
Cc1cc(-c2ccccc2)nc(SCc2ccccc2)c1C#N	active
C=CCn1c(O)c(C#N)c(C)cc1=O	inactive
C[C@H](CO)N1C[C@H](C)[C@H](CN(C)CC2CCCCC2)OCCCC[C@H](C)Oc2ccc(NS(=O)(=O)c3ccccc3)cc2C1=O	inactive
NNS(=O)(=O)c1ccc(Oc2ccc(S(=O)(=O)NN)cc2)cc1	active
Cc1noc(C)c1S(=O)(=O)N(C)C[C@H]1OCCCC[C@@H](C)Oc2ccc(NC(=O)Nc3ccc(F)cc3)cc2C(=O)N([C@H](C)CO)C[C@@H]1C	inactive
